Pf Dd2 growth: Plasmodium falciparum Dd2 growth inhibition. 120,000 tested, 4.3% active. Potency, µM (highest dose often 28.9 µM), most hits filed as inhibitors. AID 1347417. P. falciparum Dd2 growth, SYBR Green, 72 h; active = well fitted inhibition curve with a large enough effect; also: nearly all actives have a fitted effect of over 65% in size
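Readout: SYBR Green fluorescence, 485 nm excitation, 535 nm emission, after ~16 h lysis at 37C. Before that, Dd2-infected red cells (2.5% hematocrit) grew 72 h with compound, 29 uM top final concentration.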
A number is an active result; 0 = inactive; [ ] = dose if it differs, or a comment. Only a selection was taken, and hits are over-represented in it overall.

SMILES	Pf Dd2 growth
O=C(NCc1ccncc1)C1CN(Cc2cccnc2)CC12CCOCC2 (stereo not given)	0
O=C(c1ccc(Cn2cnnn2)cc1)N1CCC2(CC1)[C@H](O)C[C@@H]2OCCO	0
CCOc1cc(C(=O)NC2CCN(c3cc(-c4cccs4)[nH]n3)C2)cc(OCC)c1OCC (stereo not given)	0
CCC(CC)C(=O)NC[C@@H]1C=C(C)[C@H](Cc2nc3ccc(C)cc3[nH]2)C[C@H]1C(C)C	0
COCCc1nncn1C1CCN(C(=O)c2ccccc2C(F)(F)F)CC1	0
CC(=O)Nc1cccc(C(=O)NCCn2ccn3nc(-c4ccc(F)cc4)cc3c2=O)c1	0
Cc1ccccc1CSc1nc2cc(C(=O)NC3CCCC3)ccc2c(=O)n1Cc1ccccc1	0
CS(=O)(=O)c1ccc(CN2CCOC[C@H]2c2ncc(-c3ccc(Cl)cc3)[nH]2)cc1	11µM
Cc1cc(Cl)ccc1S(=O)(=O)N(C)CC1CCOC1 (stereo not given)	0
O=C(NCC1CCCCC1)C1CCN(C(=O)N2CC3CC(C2)[C@H]2CCCC(=O)N2C3)CC1 (stereo not given in full)	0
CC(C)c1nc(-c2ccc(OC3CCN(C(=O)C4(c5ccccc5)CC4)C3)cc2)no1 (stereo not given)	0[5.79 µM]
CCCCn1cc(S(=O)(=O)c2ccc(OC)cc2)c(=O)c2cc(F)c(F)cc21	0
O=C1NCc2ccccc2CC12CCCCN2Cc1cccc(O)c1 (stereo not given)	0
Cc1cccc(C(=O)N2C[C@@H](F)C[C@H]2C(=O)N2CCc3ccccc3C2)c1	0
COC(=O)CNC(=O)N1CCC(OC2CCN(Cc3ccccc3)CC2)CC1	0
COCCN1C(=O)CCC2(C(=O)NCCCN3CCCC3)CCCC=C12 (stereo not given)	0
CC(C)c1noc(C2CCCN2S(=O)(=O)N2CCCCCC2)n1 (stereo not given)	0
CC(=O)Nc1ccc(C(=O)NC2CCN(c3cc(-c4ccc(Cl)cc4)[nH]n3)CC2)cc1	0
CCCCN1C(=O)[C@@H]2C[C@@H](O)CN2C2(CN(CC3CC3)C2)C1=O	0
O=C(NCc1ccc2c(c1)OCO2)C1CCCN(c2nc3ncccc3o2)C1 (stereo not given)	0
CCCN1CCN(c2cc3c(cc2F)c(=O)c(S(=O)(=O)c2ccc(CC)cc2)cn3CC)CC1	10µM
COCCc1noc(-c2ccccc2OC2CN(C(=O)c3ccncc3)C2)n1	10µM
CNC(=O)CCn1ncc2cc(OC3CCc4cccc(-c5ccc(F)cc5)c43)ccc21 (stereo not given)	14µM
CCn1c2c(c(=O)n1-c1ccccc1)CCN(C(=O)Cc1ccc3c(c1)OCO3)C2	0
O=C(CCC1CCCC1)Nc1ccc(-c2nnc3n2CCCC3)cc1	0
SMILES	Pf Dd2 growth
Cc1ccc(NC(=O)N(Cc2cn(C)c3ccccc23)C2CCCCC2)cc1C	3.5µM
CCCc1nnsc1C(=O)N[C@@H]1COCC[C@@H]1OCC1CC1	0
Cc1ccc(NC(=O)O[C@@H]2CC[C@]3(C)C(CC[C@@H](O)[C@H]3CC(=O)N3CCC[C@H]3CO)[C@]2(C)CO)cc1 (stereo not given in full)	0
Cc1ccc([S+](=O)([O-])NC[C@@H]2CC[C@H]3C[C@@H]2C3(C)C)cc1	0
CC(C)(C)OC(=O)N1CCC(c2c(C(=O)NCCc3ccsc3)cnn2-c2ccccc2Cl)CC1	0
CC1(C)[C@H]2CC[C@@H](CN[S+](=O)([O-])c3ccccc3)[C@@H]1C2	11µM
COCC(=O)Nc1nc2c(s1)C[C@@H]1[C@](C)(CO)[C@H](O)CC[C@@]1(C)[C@@H]2CC(=O)NC(C)C	0
Cc1cccc(CN2CCNc3cc(-c4ccnc(C)c4)ncc3C2)c1	0
CS(=O)(=O)N1CCC2(CC1)CN(Cc1ccncc1)Cc1ccccc1O2	0
COc1cccc(N2CCN(C(=O)C[C@H]3NC(=O)c4ccccc4NC3=O)CC2)c1	0
Cc1nc2cccnc2n1CC1CCCN(C(=O)Nc2cccc(C(F)(F)F)c2)C1 (stereo not given)	11µM
O=C(CCC1CC1)N1CCN(c2ncnc3ccsc23)CC(O)C1 (stereo not given)	0
COc1ccc(CCNC(=O)c2ccc3c(c2)N=C(C)c2cc(C)ccc2S3)cc1OC	11.2µM
Cc1ccccc1NC(=O)N1CCC(CCNC(=O)C2CCC2)CC1	0
COC1CN(c2cccc(F)c2)C12CCN(C(=O)CCC1CCCC1)CC2 (stereo not given)	0
COc1ccc(C(=O)NCC(c2ccc3c(c2)OCO3)N2CCOCC2)cc1 (stereo not given)	0
CCOc1cc(-c2nc(C3CC(=O)N(c4ccc(OC)cc4)C3)no2)cc(OCC)c1OCC (stereo not given)	0
Cc1ccc(CNC(=O)c2ccc3c(c2)N(C)C2CCCN2C3=O)cc1 (stereo not given)	0
CC1(C)C(=O)N(Cc2ccccc2F)[C@H]2CN(Cc3ccc4c(c3)CCO4)C[C@H]2[S+]1(=O)[O-]	0
CC(=O)N[C@H]1[C@H](O)[C@H](O)C[C@@H]1c1ccc(C(F)(F)F)cc1	0
COc1ccc(-n2cc(CN3CCC(O)CC3)c(-c3cccc(F)c3)n2)cc1	12.6µM
CCc1cccc(-n2nnnc2N2CCN(C(=O)Nc3ccc(C)c(Br)c3)CC2)c1	0
COc1ccc(C(=O)NC2CCN(C(=O)c3cc4c(=O)[nH]c(C)cn4n3)CC2)cc1	0
